# Measured values taken from PubChem BioAssay (EPA / NIEHS).
# Active and inactive are the calls of the source. The calls were made as follows: active = hit-call score of the fitted dose curve at least 0.9, where 1 is the maximum; inactive = score below 0.9.
# Experiments:
# Conditions in all cases: mRNA level, 48 h; actives raise or lower the signal
# [1] = read-out: Lipoprotein lipase (LPL), LPL (gene 4023); experiment: LTEA_HepaRG_LPL: Life Technologies and Expression Analysis (LTEA) Assay for Lipoprotein lipase (LPL) using HepaRG (AID 2283515)
# Method in brief: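 HepaRG, 48 h exposure, 8-pt half-log dilutions from 100 uM, 0.5% DMSO vehicle, duplicates; qRT-PCR (Fluidigm array) of LPL mRNA vs housekeeping genes; bidirectional curve fit relative to DMSO baseline.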
# [2] = read-out: MicroRNA 122 (MIR122), gene 406906; experiment: LTEA_HepaRG_MIR122: Life Technologies and Expression Analysis (LTEA) Assay for MicroRNA 122 (MIR122) using HepaRG (AID 2283516); also: the transcript read is the microRNA miR-122
# Method in brief: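 Expression measured by microfluidic qRT-PCR with three housekeeping genes for normalisation, after 48 h treatment of HepaRG cultures. Eight concentrations (top 100 uM, half-log steps, 0.5% DMSO vehicle) in duplicate; gain or loss fitted relative to vehicle.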
# [3] = read-out: matrix metalloproteinase-10 (MMP10), MMP10 (gene 4319); experiment: LTEA_HepaRG_MMP10: Life Technologies and Expression Analysis (LTEA) Assay for matrix metalloproteinase-10 (MMP10) using HepaRG (AID 2283517)
# Method in brief: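 Transcript levels come from Fluidigm qRT-PCR normalized to three housekeeping genes, with curves fitted bidirectionally against 0.5% DMSO. Human HepaRG cells were dosed for 48 hours at concentrations up to 100 uM.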
# MYC, MYC (gene 4609) = experiment: LTEA_HepaRG_MYC: Life Technologies and Expression Analysis (LTEA) Assay for MYC using HepaRG (AID 2283518)
# Method in brief: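 Expression changes were scored by TaqMan qRT-PCR with ACTB, GAPDH and POLR2A normalization. Cultures in serum-free induction medium received duplicate 8-point concentration series, highest 100 uM, for 48 h; DMSO (0.5%) served as baseline.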
# [4] = read-out: matrix metalloproteinase-3 (MMP3), MMP3 (gene 4314); experiment: LTEA_HepaRG_MMP3: Life Technologies and Expression Analysis (LTEA) Assay for matrix metalloproteinase-3 (MMP3) using HepaRG (AID 2283519)
# Method in brief: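 qRT-PCR read-out of MMP3 mRNA (normalised to three housekeeping genes) in HepaRG liver cells after 48 h chemical exposure; 8-point half-log series, top 100 uM, 0.5% DMSO vehicle. Bidirectional curve fitting against DMSO baseline.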
# [5] = read-out: Paternally Expressed 10 (PEG10), PEG10 (gene 23089); experiment: LTEA_HepaRG_PEG10: Life Technologies and Expression Analysis (LTEA) Assay for Paternally Expressed 10 (PEG10) using HepaRG (AID 2283520)
# Method in brief: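 PEG10 transcript measured by Fluidigm qRT-PCR, normalized to three housekeeping genes, in HepaRG cells treated 48 h (highest 100 uM, half-log steps, 0.5% DMSO vehicle). Cells plated 48 h before switching to serum-free induction medium.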
# [6] = read-out: Nuclear factor NF-kappa-B p105 subunit (Homo sapiens) (UniProt P19838); experiment: LTEA_HepaRG_NFKB1: Life Technologies and Expression Analysis (LTEA) Assay for Nuclear Factor Kappa B Subunit 1 (NFKB1) using HepaRG (AID 2283521);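 as to outcome: differentiated human HepaRG liver cells in serum-free induction medium; TaqMan qRT-PCR transcript normalised to ACTB GAPDH and POLR2A housekeeping genes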
# Method in brief: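 HepaRG, 48 h exposure; 8-pt half-log series from 100 uM in 0.5% DMSO; duplicates. Readout: NFKB1 mRNA by qRT-PCR (Fluidigm arrays), housekeeping-normalized. Gain/loss fit vs DMSO baseline.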
# [7] = read-out: Protein phosphatase 2A (PPP2R4), PTPA (gene 5524); experiment: LTEA_HepaRG_PPP2R4: Life Technologies and Expression Analysis (LTEA) Assay for Protein phosphatase 2A (PPP2R4) using HepaRG (AID 2283522)
# Method in brief: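 Expression was quantified by Fluidigm qRT-PCR normalised to three housekeeping genes after 48 h treatment. Human HepaRG cells received an 8-point series from 100 µM downward by half-logs, in duplicate with 0.5% DMSO vehicle and 1 mM phenobarbital as induction control.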
# [8] = read-out: Phosphatase and tensin (PTEN), PTEN (gene 5728); experiment: LTEA_HepaRG_PTEN: Life Technologies and Expression Analysis (LTEA) Assay for Phosphatase and tensin (PTEN) using HepaRG (AID 2283523)
# Method in brief: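 HepaRG, 48 h exposure, 8-pt half-log series from 100 uM top, 0.5% DMSO vehicle, duplicates. Readout: Fluidigm qRT-PCR of PTEN transcript; housekeeping normalization (ACTB, GAPDH, POLR2A). Gain or loss fitted relative to DMSO baseline.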
# [9] = read-out: solute carrier (SLC22A1), SLC22A1 (gene 6580); experiment: LTEA_HepaRG_SLC22A1: Life Technologies and Expression Analysis (LTEA) Assay for solute carrier (SLC22A1) using HepaRG (AID 2283524);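 as to AC50: differentiated human HepaRG liver cells in serum-free induction medium; TaqMan qRT-PCR normalized to ACTB GAPDH and POLR2A housekeeping genes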
# Method in brief: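 qRT-PCR readout (TaqMan, Fluidigm arrays) of SLC22A1 transcript, normalized to three housekeeping genes; bidirectional curve fit relative to 0.5% DMSO vehicle. Differentiated human HepaRG cells, 48 h chemical exposure, top concentration 100 uM, half-log steps, eight points.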
# [10] = read-out: Pyruvate Dehydrogenase Kinase 4 (PDK4), PDK4 (gene 5166); experiment: LTEA_HepaRG_PDK4: Life Technologies and Expression Analysis (LTEA) Assay for Pyruvate Dehydrogenase Kinase 4 (PDK4) using HepaRG (AID 2283525)
# Method in brief: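 HepaRG (human liver line), 48 h chemical exposure, 8-pt half-log CRC top 100 uM, 0.5% DMSO vehicle, duplicates. Readout: TaqMan qRT-PCR of PDK4 mRNA, housekeeping-normalized; gain/loss fit relative to DMSO baseline.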
# [11] = read-out: NAD(P)H dehydrogenase [quinone] 1 (NQO1), NQO1 (gene 1728); experiment: LTEA_HepaRG_NQO1: Life Technologies and Expression Analysis (LTEA) Assay for NAD(P)H dehydrogenase [quinone] 1 (NQO1) using HepaRG (AID 2283526)
# Method in brief: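 NQO1 transcript induction or loss measured by TaqMan qRT-PCR, referenced to three housekeeping genes and fitted bidirectionally against 0.5% DMSO. HepaRG cultures exposed 48 h, duplicate, eight-point half-log series, top 100 uM.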
# [12] = read-out: Nuclear factor erythroid 2-related factor 2 (Homo sapiens) (UniProt Q16236); experiment: LTEA_HepaRG_NFE2L2: Life Technologies and Expression Analysis (LTEA) Assay for Nuclear factor erythroid 2-related factor 2 (NFE2L2) Transcription Factor using HepaRG (AID 2283527);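 as to outcome: TaqMan qRT-PCR transcript level normalised to ACTB GAPDH and POLR2A housekeeping genes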
# Method in brief: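 HepaRG, 48 h dosing, 8-pt half-log series from 100 uM in 0.5% DMSO, duplicates. Read-out: NFE2L2 mRNA by qRT-PCR (ACTB/GAPDH/POLR2A normalization). Bidirectional curve fit vs DMSO baseline.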
# [13] = read-out: succinate dehydrogenase complex iron sulfur subunit B (SDHB), SDHB (gene 6390); experiment: LTEA_HepaRG_SDHB: Life Technologies and Expression Analysis (LTEA) Assay for succinate dehydrogenase complex iron sulfur subunit B (SDHB) using HepaRG (AID 2283528)
# Method in brief: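 Readout is SDHB transcript level by qRT-PCR, normalised to three housekeeping genes and fitted bidirectionally against 0.5% DMSO vehicle. Human HepaRG cells were treated for 48 h at up to 100 uM.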
# [14] = read-out: Signal transducer and activator of transcription 3 (Homo sapiens) (UniProt P40763); experiment: LTEA_HepaRG_STAT3: Life Technologies and Expression Analysis (LTEA) Assay for Signal transducer and activator of transcription (STAT3) using HepaRG (AID 2283529)
# Method in brief: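 HepaRG, 48 h exposure, 8-pt half-log series (top 100 uM), 0.5% DMSO vehicle, duplicates. Readout: STAT3 transcript by Fluidigm qRT-PCR, housekeeping-normalized; bidirectional fit vs DMSO baseline.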
# [15] = read-out: solute carrier (SLCO1B1), SLCO1B1 (gene 10599); experiment: LTEA_HepaRG_SLCO1B1: Life Technologies and Expression Analysis (LTEA) Assay for solute carrier (SLCO1B1) using HepaRG (AID 2283530)
# Method in brief: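 Human HepaRG cultures treated for 48 h with an eight-concentration half-log series topping at 100 uM; SLCO1B1 measured by qRT-PCR and fitted bidirectionally relative to DMSO.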
# [16] = read-out: Transforming Growth Factor (TGFA), TGFA (gene 7039); experiment: LTEA_HepaRG_TGFA: Life Technologies and Expression Analysis (LTEA) Assay for Transforming Growth Factor (TGFA) using HepaRG (AID 2283532)
# Method in brief: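 qRT-PCR read-out of TGFA transcript, normalized to three housekeeping genes, fitted bidirectionally against 0.5% DMSO baseline. Human HepaRG cultures received chemicals for 48 h at eight half-log concentrations, top 100 uM.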
# [17] = read-out: Transforming Growth Factor (TGFB1), TGFB1 (gene 7040); experiment: LTEA_HepaRG_TGFB1: Life Technologies and Expression Analysis (LTEA) Assay for Transforming Growth Factor (TGFB1) Transporter using HepaRG (AID 2283533)
# Method in brief: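 Eight-point concentration-response (max 100 uM, half-log) in HepaRG under serum-free induction conditions, 48 h. TGFB1 mRNA by qRT-PCR, housekeeping-normalized.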
# TIMP1, TIMP1 (gene 7076) = experiment: LTEA_HepaRG_TIMP1: Life Technologies and Expression Analysis (LTEA) Assay for TIMP1 using HepaRG (AID 2283534);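 as to outcome: TaqMan qRT-PCR signal normalized to ACTB GAPDH and POLR2A housekeeping genes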
# Method in brief: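 TIMP1 induction or repression in HepaRG cells after 48 h chemical exposure (eight concentrations, highest 100 uM), assessed by normalized qRT-PCR with bidirectional fitting to DMSO controls.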
# Sequence of Nuclear factor erythroid 2-related factor 2 (Homo sapiens) (Q16236 whole entry, looked up): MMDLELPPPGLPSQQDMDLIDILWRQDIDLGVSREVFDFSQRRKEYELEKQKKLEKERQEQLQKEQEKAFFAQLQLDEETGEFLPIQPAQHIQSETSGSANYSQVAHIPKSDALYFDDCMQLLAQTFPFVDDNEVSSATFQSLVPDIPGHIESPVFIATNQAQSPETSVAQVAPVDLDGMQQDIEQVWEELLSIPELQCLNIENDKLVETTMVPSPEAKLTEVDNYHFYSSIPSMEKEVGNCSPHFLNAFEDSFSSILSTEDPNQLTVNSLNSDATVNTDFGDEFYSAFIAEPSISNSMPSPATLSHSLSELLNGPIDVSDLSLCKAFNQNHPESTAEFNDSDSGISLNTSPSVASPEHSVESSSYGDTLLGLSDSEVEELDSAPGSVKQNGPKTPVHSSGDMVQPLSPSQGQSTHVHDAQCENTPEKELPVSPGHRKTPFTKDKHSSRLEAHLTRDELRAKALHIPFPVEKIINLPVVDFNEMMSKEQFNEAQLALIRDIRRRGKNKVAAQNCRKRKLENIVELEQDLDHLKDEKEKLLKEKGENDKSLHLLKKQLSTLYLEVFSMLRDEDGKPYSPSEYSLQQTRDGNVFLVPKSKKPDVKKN
# Sequence of Signal transducer and activator of transcription 3 (Homo sapiens) (P40763 whole entry, looked up): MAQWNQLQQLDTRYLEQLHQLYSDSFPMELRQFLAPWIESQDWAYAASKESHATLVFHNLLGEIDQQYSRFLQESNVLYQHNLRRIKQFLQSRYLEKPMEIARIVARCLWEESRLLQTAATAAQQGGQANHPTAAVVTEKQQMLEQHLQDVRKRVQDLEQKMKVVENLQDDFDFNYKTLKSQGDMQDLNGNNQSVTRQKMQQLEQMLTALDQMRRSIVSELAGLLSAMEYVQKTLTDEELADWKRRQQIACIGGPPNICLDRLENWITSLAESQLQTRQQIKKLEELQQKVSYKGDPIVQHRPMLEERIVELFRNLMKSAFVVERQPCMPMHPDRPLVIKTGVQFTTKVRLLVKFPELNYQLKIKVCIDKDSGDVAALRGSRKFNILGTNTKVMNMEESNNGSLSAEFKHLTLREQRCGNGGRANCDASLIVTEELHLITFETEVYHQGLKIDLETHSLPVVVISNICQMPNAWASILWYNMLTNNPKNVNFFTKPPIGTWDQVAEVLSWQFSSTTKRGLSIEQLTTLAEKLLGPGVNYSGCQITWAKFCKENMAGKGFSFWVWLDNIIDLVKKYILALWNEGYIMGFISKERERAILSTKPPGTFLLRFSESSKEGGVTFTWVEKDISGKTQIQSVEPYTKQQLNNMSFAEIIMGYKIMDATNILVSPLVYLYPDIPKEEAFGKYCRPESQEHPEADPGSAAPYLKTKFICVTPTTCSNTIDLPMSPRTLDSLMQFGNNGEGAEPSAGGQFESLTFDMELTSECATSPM
# Sequence of Nuclear factor NF-kappa-B p105 subunit (Homo sapiens) (P19838 whole entry, looked up): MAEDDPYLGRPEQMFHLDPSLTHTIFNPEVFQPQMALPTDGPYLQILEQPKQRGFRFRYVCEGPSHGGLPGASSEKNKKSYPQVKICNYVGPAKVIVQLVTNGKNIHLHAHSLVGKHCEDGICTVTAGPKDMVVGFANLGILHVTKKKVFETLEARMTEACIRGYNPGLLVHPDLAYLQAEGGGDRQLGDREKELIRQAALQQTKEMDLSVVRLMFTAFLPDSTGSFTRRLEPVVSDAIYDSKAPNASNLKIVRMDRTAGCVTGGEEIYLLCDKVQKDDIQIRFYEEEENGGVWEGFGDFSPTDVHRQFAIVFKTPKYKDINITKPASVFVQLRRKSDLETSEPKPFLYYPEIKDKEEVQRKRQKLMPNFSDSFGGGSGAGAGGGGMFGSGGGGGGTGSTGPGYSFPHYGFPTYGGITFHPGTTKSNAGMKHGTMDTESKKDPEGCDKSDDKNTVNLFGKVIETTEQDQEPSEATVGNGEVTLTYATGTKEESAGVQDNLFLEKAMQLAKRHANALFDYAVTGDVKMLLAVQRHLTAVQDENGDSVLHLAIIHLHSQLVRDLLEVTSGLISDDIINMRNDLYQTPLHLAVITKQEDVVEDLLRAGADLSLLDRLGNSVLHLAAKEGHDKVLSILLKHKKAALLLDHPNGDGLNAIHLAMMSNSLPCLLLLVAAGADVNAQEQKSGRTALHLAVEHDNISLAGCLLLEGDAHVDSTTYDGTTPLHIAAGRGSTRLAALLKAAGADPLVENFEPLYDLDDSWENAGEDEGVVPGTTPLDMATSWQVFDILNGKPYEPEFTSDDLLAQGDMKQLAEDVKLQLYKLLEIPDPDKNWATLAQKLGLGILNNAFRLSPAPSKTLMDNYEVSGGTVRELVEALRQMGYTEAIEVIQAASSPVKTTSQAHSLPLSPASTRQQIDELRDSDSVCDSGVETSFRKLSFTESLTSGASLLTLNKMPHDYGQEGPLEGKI
structure (smiles),measurement,setting,value
CCCCCCCCN(C)CCCCCCCC,outcome,[1],inactive
same,outcome,[2],inactive
same,outcome,[3],inactive
same,outcome,"MYC, MYC (gene 4609)",inactive
same,outcome,[4],inactive
same,outcome,[5],inactive
same,outcome,[6],inactive
same,outcome,[7],inactive
same,outcome,[8],inactive
same,outcome,[9],inactive
same,outcome,[10],inactive
same,outcome,[11],inactive
same,outcome,[12],inactive
same,outcome,[13],inactive
same,outcome,[14],inactive
same,outcome,[15],inactive
same,outcome,[16],inactive
same,outcome,[17],inactive
same,outcome,"TIMP1, TIMP1 (gene 7076)",inactive
CCOC(=O)O[C@H](C)OC(=O)c1ccc2c(c1)cc(C(=O)NC1CCN(C(C)C)CC1)n2Cc1cc(-c2ccc(Cl)s2)on1,outcome,[1],inactive
same,outcome,[2],inactive
same,outcome,[3],inactive
same,outcome,"MYC, MYC (gene 4609)",inactive
same,AC50,[4],47.2 µM (active)
same,outcome,[5],inactive
same,outcome,[6],inactive
same,outcome,[7],inactive
same,outcome,[8],inactive
same,outcome,[9],inactive
same,outcome,[10],inactive
same,outcome,[11],inactive
same,outcome,[12],inactive
same,outcome,[13],inactive
same,outcome,[14],inactive
same,outcome,[15],inactive
same,outcome,[16],inactive
same,outcome,[17],inactive
same,outcome,"TIMP1, TIMP1 (gene 7076)",inactive
CC(C)(C)c1cc(/C=C2\SC(N)=NC2=O)cc(C(C)(C)C)c1O,outcome,[1],inactive
same,AC50,[2],94.3 µM (active)
same,AC50,[3],49.9 µM (active)
same,AC50,"MYC, MYC (gene 4609)",28.9 µM (active)
same,AC50,[4],3.52 µM (active)
same,outcome,[5],inactive
same,AC50,[6],93.6 µM (active)
same,AC50,[7],96.5 µM (active)
same,AC50,[8],18.4 µM (active)
same,AC50,[9],25.3 µM (active)
same,AC50,[10],12.4 µM (active)
same,AC50,[11],15.8 µM (active)
same,AC50,[12],22.7 µM (active)
same,outcome,[13],inactive
same,outcome,[14],inactive
same,AC50,[15],24.9 µM (active)
same,AC50,[16],22.6 µM (active)
same,AC50,[17],4.43 µM (active)
same,AC50,"TIMP1, TIMP1 (gene 7076)",33.8 µM (active)
c1ccc(C[n+]2cccc3ccccc32)cc1,AC50,[1],32.8 µM (active)
same,AC50,[2],22.5 µM (active)
same,outcome,[3],inactive
same,AC50,"MYC, MYC (gene 4609)",34.6 µM (active)
same,outcome,[4],inactive
same,outcome,[5],inactive
same,outcome,[6],inactive
same,outcome,[7],inactive
same,outcome,[8],inactive
same,AC50,[9],25 µM (active)
same,AC50,[10],31 µM (active)
same,outcome,[11],inactive
same,AC50,[12],13.6 µM (active)
same,outcome,[13],inactive
same,AC50,[14],20.5 µM (active)
same,AC50,[15],31.1 µM (active)
same,AC50,[16],63 µM (active)
same,outcome,[17],inactive
same,outcome,"TIMP1, TIMP1 (gene 7076)",inactive
O=C1CCC(C2CCCCC2)CC1,outcome,[1],inactive
same,outcome,[2],inactive
same,outcome,[3],inactive
same,outcome,"MYC, MYC (gene 4609)",inactive
same,outcome,[4],inactive
same,outcome,[5],inactive
same,outcome,[6],inactive
same,outcome,[7],inactive
same,outcome,[8],inactive
same,outcome,[9],inactive
same,outcome,[10],inactive
same,outcome,[11],inactive
same,outcome,[12],inactive
same,outcome,[14],inactive
same,outcome,[15],inactive
same,outcome,[16],inactive
same,outcome,[17],inactive
same,outcome,"TIMP1, TIMP1 (gene 7076)",inactive
CC1=CC(=O)/C(=C(/C)O)C(=O)O1,outcome,[1],inactive
same,outcome,[2],inactive
same,outcome,[3],inactive
same,outcome,"MYC, MYC (gene 4609)",inactive
same,outcome,[4],inactive
same,outcome,[5],inactive
same,outcome,[7],inactive
same,outcome,[8],inactive
same,outcome,[9],inactive
same,outcome,[10],inactive
same,outcome,[11],inactive
same,outcome,[12],inactive
same,outcome,[13],inactive
same,outcome,[14],inactive
same,outcome,[15],inactive
same,outcome,[16],inactive
same,outcome,[17],inactive
same,outcome,"TIMP1, TIMP1 (gene 7076)",inactive
